# Only some compounds are listed: those with a hit (about 1.8% of all), similar ones and a draw of the others.
# LGR2 inh = inhibitors of bursicon-induced Drosophila LGR2 receptor cAMP signaling; 380,000 compounds, 0.35% hits; AID 720647; inhibition, % at 9.99 µM; HEK293 LGR2, CRE-luciferase, bursicon-stimulated, 4 h;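 active = drop in luminescence signal, shown as inhibition above about 50% in the replicate tests, limit read from the data, passing the limit was not always enough; inconclusive = probably only some replicates passing the limit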;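 note: agonist challenge used bursicon conditioned medium at about half maximal strength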
# PAX8 reporter = PAX8 transcriptional activity inhibition. RMG-I TPO-luciferase reporter, SteadyGlo, 24 h. inhibition, % at 12.6 µM. 360,000 compounds, 1.2% hits;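 active = mean replicate inhibition at least 60% with every replicate also reaching 60%; inconclusive = only one of the two criteria is met; inactive = mean below 60% and not all replicates reaching 60%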;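 note: luciferase light reporting Pax8 driven TPO promoter activity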
# EWS-Fli inh = inhibitors of EWS/Fli oncoprotein transcriptional activity; A673 NR0B1-luciferase reporter, viability-normalised; inhibition, % at 12.6 µM; 350,000 compounds, 0.67% hits; AID 651661;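 active = mean inhibition of at least 50% after viability correction, with every replicate also passing that limit; inconclusive = mean reaches 50% but only one of two replicates passes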;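 note: firefly luciferase signal divided by Alamar Blue viability fluorescence both relative to DMSO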
# F508del corr = correctors of CFTR F508del function in bronchial epithelial cells; CFBE cells, YFP halide quenching; stimulated with forskolin plus potentiator P3; % fluorescence drop versus neutral controls; 350,000 compounds, 0.36% hits; activity (quench increase), % at 7.58 µM;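 active = mean added fluorescence quench of at least 8% versus neutral control, with both replicates also reaching 8%; inconclusive = only one of the mean or replicate conditions met; inactive = mean below 8% and not both replicates reaching 8%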;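 note: cells transiently co-express mutant CFTR-F508del with the halide-sensitive YFP; corrector assay measuring rescue of mutant channel to the surface after 24 h compound exposure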
# Numbers stand for hits; i = inactive; ? = inconclusive; nt = no result shown; ! = not active in a repeat.
SMILES,LGR2 inh,PAX8 reporter,EWS-Fli inh,F508del corr
CN1CCN(c2ccc(NC(=O)c3cc4ccccc4o3)cc2)CC1,i,i,i,i
C[C@@H]1CCCCO[C@@H](CN(C)C(=O)C2CCCCC2)[C@@H](C)CN([C@@H](C)CO)C(=O)c2cc(NC(=O)Nc3ccc4c(c3)OCO4)ccc2O1,i,nt,i,i
C[C@H]1CCCCO[C@@H](CN(C)C(=O)Nc2ccc(C(F)(F)F)cc2)[C@@H](C)CN([C@@H](C)CO)C(=O)c2cc(NS(=O)(=O)c3cn(C)cn3)ccc2O1,i,91,i,i
C[C@H](CO)N1C[C@H](C)[C@@H](CN(C)C(=O)Nc2ccc(C(F)(F)F)cc2)OCCCC[C@H](C)Oc2ccc(NC(=O)Nc3ccccc3)cc2C1=O,i,i,i,i
O=C(Cn1cnc2ccccc2c1=O)NCC(=O)N1CCOCC1,i,i,i,i
C[C@H]1CN([C@@H](C)CO)C(=O)Cc2cc(NC(=O)C3CC3)ccc2O[C@@H]1CN(C)Cc1ccc(-c2ccccc2)cc1,i,103.2,i,i
Clc1ccc(-n2ncc3c(N4CCCC4)ncnc32)cc1,73,nt,nt,nt
COc1ccc(S(=O)(=O)N(C)C[C@H]2OCCCC[C@@H](C)Oc3ccc(NS(=O)(=O)c4c(C)noc4C)cc3C(=O)N([C@H](C)CO)C[C@H]2C)cc1,i,77.5,i,i
O=C(C[C@H]1CC[C@H]2[C@@H](COC[C@@H](O)CN2Cc2ccc(F)cc2)O1)NCc1ccccc1Cl,i,79,i,i
Cc1ccc2c(c1)[C@H]1[C@H](CO2)[C@H](c2ccccc2)[C@]2(C)C(=O)Nc3ccc(Cl)cc3C(=O)N12,nt,i,i,i
COc1ccc(NC(=O)C2COc3ccccc3O2)cc1S(=O)(=O)N1CCOCC1 (configuration not stated),i,i,i,i
CC(=O)N1CCc2cc(S(=O)(=O)CCC(=O)Nc3ccc(Cl)cc3F)ccc21,i,i,i,i
CCOc1ccc(S(=O)(=O)NC2CCCCC2C)cc1 (configuration not stated),i,i,nt,i
COc1cccc(-c2sc3ccc(OC)cc3c2-c2ccc(OCCN(C)C)cc2)c1,i,68.3,i,i
COCCSc1nnc(NC(=O)CS(=O)(=O)c2ccc(C)cc2)s1,i,i,i,i
Cc1ccc2c(c1)N(C(=O)CCC(=O)N1CCN(c3ccccn3)CC1)CCO2,i,nt,i,i
CC1CCC2(CC1)NC(=O)N(CC(=O)Nc1ccc3c(c1)OCO3)C2=O (configuration not stated),i,i,i,i
O=C(Nc1ccc(Cl)cn1)c1cccc2ccccc12,i,i,i,13.3
CCC(=O)Nc1ccc2c(c1)C(=O)N(C)[C@@H]1CC[C@H](CC(=O)N3CCc4ccccc4C3)O[C@@H]1CO2,i,i,i,i
Nc1ccc2nc(-c3ccc(Cl)cc3)[nH]c2c1,i,80,i,i
COc1ccc(C(=O)/C(C#N)=N/Nc2cccc([N+](=O)[O-])c2)cc1,i,i,62.0,?
CCC1CCCCN1C(=O)CSc1nc2c(cnn2-c2ccc(C)cc2)c(=O)[nH]1 (configuration not stated),i,i,i,i
O=[N+]([O-])c1ccc(/C=N/NC(=S)Nc2ccc(Cl)cc2Cl)s1,i,92,i,i
C[C@@H]1CN([C@H](C)CO)C(=O)c2cc(NC(=O)Nc3ccc(C(F)(F)F)cc3)ccc2O[C@@H](C)CCCCO[C@@H]1CN(C)Cc1ccncc1,i,93,i,i
Cc1ccc2nc(C)cc(Nc3ccc4c(c3)OCCO4)c2c1,nt,i,nt,nt
SMILES,LGR2 inh,PAX8 reporter,EWS-Fli inh,F508del corr
Nc1nn(-c2ccccc2)c(N)c1N=Nc1ccc2c(c1)OCO2,i,i,nt,nt
Cc1ccc(S(=O)(=O)Nc2ccc3c(c2)CC(=O)N([C@H](C)CO)C[C@@H](C)[C@@H](CN(C)C(=O)NC2CCCCC2)O3)cc1,i,i,i,i
Cc1sc2cc3c(c(C(=O)c4ccccc4)[n+]2c1C)-c1cccc2cccc-3c12,65,86,i,nt
CN1CCC(NC(=O)CCc2ccccc2)CC1,i,i,i,i
O=C(C[C@@H]1CC[C@@H]2[C@H](COC[C@H](O)CN2C(=O)c2ccccc2F)O1)NCc1ccc(F)cc1,i,i,i,i
O=C(Nc1nc2ccc(C(=O)N3CCCCC3)cc2s1)C1CCCCC1,i,i,54.4,i
O=C1CCC(C(=O)N2CCCCO2)CN1CCc1ccc(Cl)cc1 (configuration not stated),i,i,nt,i
Cc1ccc(S(=O)(=O)Nc2cc(Cl)c(O)c3ncccc23)cc1,i,84,i,i
C[C@@H]1CCCCO[C@H](CN(C)C)[C@H](C)CN([C@H](C)CO)C(=O)c2cc(NC(=O)C3CCCCC3)ccc2O1,i,i,i,i
COc1ccc(-c2nc(-c3ccccn3)no2)cc1,100,104,86,i
Cn1c(=N)n(CC(=O)c2ccc(Cl)c(Cl)c2)c2ccccc21,i,i,73,nt
CCOc1ccc(-c2c[n+]3c(n2-c2ccccc2)CCCCC3)cc1,i,80,i,i
COc1ccc(S(=O)(=O)Nc2ccc3c(c2)C(=O)N([C@H](C)CO)C[C@@H](C)[C@H](CN(C)C(=O)Nc2c(C)noc2C)OCCCC[C@@H](C)O3)cc1,i,i,i,i
C#Cc1ccc(C(=O)Nc2ccc(N3CCC(C)CC3)c(C(N)=O)c2)cc1,nt,i,i,16
Cc1ccc(N/C=C/C(=O)c2cccs2)cc1C,63.5,i,i,i
CCCCNC(=O)/C(=C/c1ccccc1)NC(C)=O,nt,139,i,nt
Cc1ccccc1S(=O)(=O)N1C[C@@H]2N[C@H](C1)C2c1ccc(-c2cccc(C#N)c2)cc1 (some centres not stated),?,93.6!,i,8.4!
Cc1cc(N/N=C/c2ccccc2O)c2ccccc2n1,i,i,i,16
CNS(=O)(=O)c1cccc(C(=O)OCC(=O)c2cc(C)n(CC3CCCO3)c2C)c1 (configuration not stated),i,i,i,25
O=C(/C=C/c1ccccc1)CCN1CCOCC1,i,i,i,i
C[C@H](CO)N1C[C@H](C)[C@@H](CN(C)C(=O)c2ccc3c(c2)OCO3)Oc2cc(C#Cc3ccccc3F)ccc2S1(=O)=O,i,79,i,i
Cc1cc(O)c(C(C)C)cc1NC(=O)c1ccccc1Cl,nt,70,i,i
COc1ccc(CN(C)C[C@H]2Oc3ccc(NC(=O)CCCCCC(=O)Nc4ccccc4N)cc3C(=O)N([C@H](C)CO)C[C@H]2C)cc1,i,i,i,i
COc1ccccc1C(CC(=O)c1ccccc1)C(=O)c1ccccc1 (configuration not stated),i,i,i,i
O=C(CSc1nncs1)N1CCN(C(=O)c2ccco2)CC1,i,i,i,i
SMILES,LGR2 inh,PAX8 reporter,EWS-Fli inh,F508del corr
CC(C)CC#Cc1cnc2c(c1)C(=O)N([C@@H](C)CO)C[C@H](C)[C@@H](CN(C)C(=O)c1ccccc1)O2,i,nt,i,i
O=C(Nc1cccc(Cl)c1)Nc1ccccc1C(=O)NCc1ccco1,i,nt,nt,nt
CN1c2ccc(C#Cc3cccnc3)cc2[C@@H]2[C@@H](CCN2C(=O)Cc2cccnc2)[C@@H]1CO,i,88,i,i
C[C@@H]1CN([C@@H](C)CO)C(=O)c2cc(NC(=O)Nc3ccc(F)cc3)ccc2O[C@@H](C)CCCCO[C@@H]1CN(C)C(=O)NC1CCCCC1,i,i,i,i
CC(C)c1ccc(NC(=O)c2cc3c(=O)n(C)c4ccccc4c3n2C)cc1,i,i,i,i
COCCNC(=O)C/C(C)=N/NC(=O)C(=O)NC1CCCCC1,i,100.8,i,i
CCCC#Cc1ccc2c(c1)O[C@@H](CN(C)C(=O)c1cnccn1)[C@H](C)CN([C@H](C)CO)S2(=O)=O,i,nt,i,i
O=C(Nc1ccc(Cl)cn1)c1ccccc1[N+](=O)[O-],i,i,i,i

# High-throughput results deposited in PubChem by Broad Institute.
